# The list is not random: actives were taken first. Their share in the collection is about 3.8%.
# MPTP block – inhibitors of mitochondrial permeability transition pore; inhibition, % at 10 µM; 360,000 compounds, 1.4% hits; AID 602449; isolated mouse mitochondria, Ca2+ swelling absorbance, 30 min;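 active means inhibition of 50% or more, scaled per plate between neutral and stimulator controls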;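 further: 0% = DMSO wells given calcium and 100% = 1 mM EGTA wells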
# FAS-TE inh – blocks the thioesterase domain of human fatty acid synthase; inhibition, % at 15 µM; P49327; AID 602261; 360,000 compounds, 0.67% hits; recombinant FAS-TE, OMFH fluorogenic substrate, fluorescence endpoint;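 active means compounds whose normalised, plate-corrected inhibition of enzyme fluorescence in the single-dose primary screen is 50% or more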;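 further: 0% = DMSO with enzyme and 100% = substrate without enzyme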
# aDG glyco act – increases alpha dystroglycan glycosylation; Pro5-aDG cells, alpha-DG glycosylation AlphaScreen (IIH6); 0% Pro5, 100% B10-LARGE cell signal; activation, % at 10 µM; AID 624168; 360,000 compounds, 0.22% hits;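 active means activation of at least 8% versus controls, or a plate z-score of at least 8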;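 further: Pro5 are CHO cells carrying HIG-tagged alpha-DG that lacks glycosylation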
# H9c2 protect – myocardial damage modulation in H9c2 cells | H9c2 cardiomyocytes, H2O2 injury protection, ATPLite, 2 h | 360,000 compounds, 0.63% hits | protection from H2O2 cell death, % at 20 µM;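 active means compounds giving at least 50% protection of heart cells from peroxide-induced death in the single-dose screen, raw or plate-pattern-corrected value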;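 further: 0% = DMSO wells with peroxide and 100% = DMSO wells without peroxide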
# Mot1-301 SUMO – SUMOylation pathway inhibition by Mot1-301 growth rescue; S. cerevisiae Mot1-301 growth rescue, ATP luminescence, 38.5C; percent above DMSO median, 100 means doubled; growth rescue, % at 18.8 µM; 320,000 compounds, 1% hits; AID 2716;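 active means every valid replicate shows activation above 250% relative to neutral control wells; inactive means the rest, any valid replicate at or below 250%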;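 further: OY570 slx delta 5 strain wells were the positive control but not used for scaling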
# Yeast superoxide – caloric restriction mimetics inhibiting age-related superoxide in yeast | superoxide response (% of plate mean), % at 10 µM | S. cerevisiae aged cells, superoxide DHE fluorescence; hits give low values | 330,000 compounds, 0.18% hits;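 active means superoxide response under a set limit, about three screen SD below normal, cut at about 65% in these data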;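 further: yeast aged for seven days with compound at 30 °C before DHE staining; 100% = average MFI of all compound-treated wells on the plate with controls excluded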
# MPTP counter – membrane potential counter-screen of mitochondrial pore inhibitors. shares compounds with MPTP block. isolated mitochondria, Rhodamine 123 fluorescence. inhibition, % at 10 µM. 5,000 compounds, 78% hits; in the data active means inhibition above about 22%;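 further: 0% = DMSO vehicle and 100% = positive control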
# MPTP swell DR – dose response confirmation of mitochondrial permeability transition pore inhibitors; 780 compounds, 58% hits; IC50, µM; AID 651561; shares compounds with MPTP block; isolated mitochondria swelling, absorbance; in the data active means IC50 below about 20 µM
# MPTP cs DR – counter-screen for mitochondrial permeability transition pore inhibitors, dose response; shares compounds with MPTP block; isolated mitochondria counterscreen, fluorescence read-out; IC50, µM; 780 compounds, 49% hits; AID 651564; in the data active means IC50 below about 80 µM
# Starred values were filed as active, the others as inactive; . = not tested or not shown.
SMILES,MPTP block,FAS-TE inh,aDG glyco act,H9c2 protect,Mot1-301 SUMO,Yeast superoxide,MPTP counter,others
CC(c1ccco1)N(C(=O)Nc1ccc(Cl)cc1)c1ccccn1 (stereo not given),85.4*,-0.3,0.6,-6.6,-4.4,112.4,98.3*,
OC(c1ccccc1)c1ncc(-c2cccc(F)c2)[nH]1 (stereo not given),0.1,-6.2,-0.2,-2.7,.,.,.,
Oc1cc2ccccc2cc1-c1n[nH]c(=S)o1,95.9*,2.5,0.0,15.5,.,119.8,71.1*,
Cc1cccc(C)c1-n1nnnc1C1c2ccccc2C(=O)N1CCc1ccc(O)cc1 (stereo not given),0.7,-3.6,0.9,.,.,.,.,
Cc1ccccc1CSCCNC(=O)c1ccccc1,1.8,-0.3,0.1,-3.5,-11.8,106.8,.,
COc1ccc(NC(=O)CN(C)C(=O)c2c(-c3ccccc3Cl)noc2C)cc1,-0.6,-1.3,0.0,3.7,18.5,98.8,.,
CCc1ccccc1-n1nnnc1SCC(=O)Nc1ccc(N2CCN(C)CC2)cc1,-1.6,-0.5,0.8,-0.5,-11.5,109.5,.,
Cc1c(OC(C)C(=O)NCCCN2CCOCC2)ccc2c3c(c(=O)oc12)CCCC3 (stereo not given),-1.9,-2.3,0.3,4.0,-12.1,96.6,.,
CCOc1ccc2[nH]c3c(NCCC(C)C)ncnc3c2c1,78.0*,1.4,0.7,-18.9,321.9,98.6,67.1*,
CC(=O)c1ccc2c(c1)N(CCCN1CCC(CCO)CC1)c1ccccc1S2,0.2,-3.0,0.8,-8.0,14.5,96.7,.,
CCSc1nnc(NC(=O)c2cccc(S(=O)(=O)N(C)c3ccc(C)cc3)c2)s1,72.5*,3.8,-0.1,-3.0,-13.0,95.5,73.2*,
O=[N+]([O-])c1ccc(-c2cnc3ccccc3n2)cc1,-0.8,9.9,-0.1,-1.5,-10.7,67.2,.,
Fc1ccc(NC(=S)Nc2ccc(Cl)cc2)cc1,80.4*,0.1,0.7,-15.8,5.8,107.7,106.7*,
CCCCNC(=O)C1(C)CCCCN1C(=O)c1ccc2sccc2c1 (stereo not given),-0.5,-6.7,0.1,-2.8,.,.,.,
N#CC1=C(N)N2C(=C(C#N)C1c1ccc(Br)cc1)Nc1ccccc12 (stereo not given),.,.,.,.,86.1,120.2,.,
COc1ccc(/C=N/NC(=O)c2ccn[nH]2)cc1CSc1ccccn1,-1.6,-10.1,1.7,5.1,-0.6,98.7,.,
CC1CCCC(C)N1C(=O)COC(=O)c1ccc([N+](=O)[O-])o1 (stereo not given),0.1,0.2,0.2,11.3,-0.3,128.7,.,
COc1ccc(NC(=O)COC(=O)CNS(=O)(=O)c2ccccc2)cc1OC,120.5*,-7.7,-0.2,4.0,.,104.8,-2.6,
O=C(Nc1cccc(-c2csc(Nc3cccc(C(F)(F)F)c3)n2)c1)c1cc([N+](=O)[O-])cc(C(F)(F)F)c1,7.1,33.8,0.5,-12.3,13.4,94.6,.,
CCOC(=O)c1c(-c2ccccc2)csc1NC(=O)CSc1nnc(C)s1,67.4*,17.9,0.2,-16.4,4.1,107.5,46.3*,
COc1ccc(C(=O)/C(C#N)=N/Nc2cccc([N+](=O)[O-])c2)cc1,94.5*,12.9,0.2,-26.0,.,.,80.7*,
Cc1nc(C(=O)Nc2ccccc2Cl)cc2c1[nH]c1ccccc12,54.6*,2.4,-0.5,-18.3,31.9,91.5,10.8,MPTP swell DR=>100;MPTP cs DR=>80
CCN(CC)CCOC(=O)c1ccc(NC(=O)CCCN2C(=O)S/C(=C/c3ccc(OC)cc3)C2=S)cc1,60.7*,-2.1,0.2,-9.6,-18.1,129.9,-1.9,
CC(C)c1ccc(NC(=S)Nc2ccc(OC(F)(F)F)cc2)cc1,89.7*,4.7,0.4,-27.0,.,106.2,89.8*,
CC1(C)SC(=S)N(NC(=O)Nc2ccccc2)C1N(O)C(=O)Nc1cccc2ccccc12 (stereo not given),71.9*,-87.1,0.3,-5.3,12.5,100.3,69.0*,
SMILES,MPTP block,FAS-TE inh,aDG glyco act,H9c2 protect,Mot1-301 SUMO,Yeast superoxide,MPTP counter,others
S=c1[nH]nc(-c2c[nH]c3ccccc23)o1,-1.2,-7.3,0.0,2.2,-2.5,95.3,.,
CCOC(=O)/C(=N/Nc1ccccc1)Sc1nnnn1-c1ccc(C)cc1,0.0,-1.9,-0.3,-1.5,-10.1,95.8,.,
CSc1cccc(NC(=O)CCCOc2ccc(Cl)cc2C)c1,74.6*,28.0,-0.1,-4.1,29.8,98.8,80.5*,
CC(C)COc1ccc(CNC(=S)Nc2ccccc2)cc1Cl,74.3*,17.8,-0.1,-14.3,12.0,88.2,86.0*,
CC12CCC(=O)CC1CCC1C2CCC2(C)C1CCC2(O)C(=O)CO (stereo not given),0.5,-3.3,-0.3,-1.5,.,.,.,
O=C(NCCCCCCNC(=O)c1ccc(Br)s1)c1ccc(Br)s1,53.8*,-3.0,0.2,-5.3,-8.0,97.0,36.2*,
CCN(CC)c1ccc(-c2sc(Nc3ccccc3)n[n+]2-c2ccc(F)cc2)cc1,60.8*,-150.0,0.3,-20.3,44.7,106.8,102.0*,
CCOC(=O)C1CCCN(C(=O)c2cc(C#N)cs2)CC1 (stereo not given),1.1,-6.1,0.7,1.3,.,.,.,
COCCCNC(=S)N1CCN(c2nc(-c3ccc(Cl)cc3)cs2)CC1,75.5*,23.1,1.6,-17.2,.,.,78.0*,
CCOP(=O)(OCC)C(NC(=O)Nc1ccc(C)c(Cl)c1)c1ccccc1 (stereo not given),84.4*,18.3,0.1,-6.7,6.3,104.6,84.3*,
CC(=O)c1ccc(NC(=S)NN2C(C)CCCC2C)cc1 (stereo not given),4.3,-6.5,0.2,-0.2,-2.6,104.7,.,
O=C(Nc1cccc(Cl)c1)NC1CC2CCC1C2 (stereo not given),55.2*,10.5,0.1,-7.4,-8.3,116.2,84.5*,
S=C(Nc1ccc(Br)cc1)Nc1ccc2c(c1)OCCO2,80.8*,8.6,-0.1,-4.8,5.9,100.2,106.2*,
O=C(NC(Nc1nc2ccc([N+](=O)[O-])cc2s1)(C(F)(F)F)C(F)(F)F)c1cccnc1,86.8*,4.3,-0.5,-34.6,14.7,92.5,97.3*,
CC1CN(S(=O)(=O)c2cccc(C(=O)N(C)C3CCN(C)CC3)c2)CC(C)O1 (stereo not given),0.8,-3.5,-0.2,3.4,4.9,99.9,.,
O=[N+]([O-])c1ccc(C=NNc2ccccc2)cc1,45.6,42.9,-0.3,-17.0,.,.,.,
